# High-throughput results deposited in PubChem by several laboratories.
# In the library only some 1.6% were active in any assay of this set; here they are far more common.
# ATG4B inhibitor = ATG4B (human) cysteine protease inhibition. 0.51% of 340,000 active. ATG4B cleavage of LC3-PLA2, NBD-HPC fluorescence, 1 h. AID 504462. Q9Y4P1. inhibition, % at 8.33 µM; in the data active means inhibition above about 40%
# PKA-R1A act = PKA-R1A complex activation | P00514+P68181 | PKA-R1A dissociation, Cy5-IP20 fluorescence polarization; scaled: DMSO 0%, 113 µM cGMP 100% | activation, % at 11.4 µM | 0.083% of 340,000 active | AID 504707;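 active means percent activation above the mean of all tested compounds plus 3 SD, cut at about 19% in these data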;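 further: higher means more PKAc released from R1A so a rise in polarization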
# PKA-R2B act = activators of human PKA-R2B complex; P22694+P31323; PKA-R2B holoenzyme dissociation, Cy5-IP20 fluorescence polarization; R2B truncated from residue 108, S112A mutant; 0% DMSO only, 100% 113 µM cGMP; activation, % at 11.4 µM; 0.079% of 340,000 active;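 active means activation above a cutoff set at the mean over all compounds plus 3 SD, cut at about 18% in these data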;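 further: higher means more holoenzyme dissociation and a rise in polarization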
# VLA-4 inh = inhibition in a human VLA-4 binding assay; 0.2% of 330,000 active; AID 2557; VLA-4 expressing cells, ligand binding flow cytometry; inhibition, % (about 7 µM as worked out from the volumes in the protocol); P13612
# NRP1-CendR mod = NRP-1/CendR interaction modulation; 0.85% of 360,000 active; O14786; inhibition, % at 25 µM; FAM-RPARPAR peptide binding to NRP-1, fluorescence polarization;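 active means inhibition or corrected inhibition above about 18%, plus a signal ratio from 0.5 to 1.5, limit read from the data, passing the limit was not always enough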
# Target sequence (O14786 whole entry, looked up): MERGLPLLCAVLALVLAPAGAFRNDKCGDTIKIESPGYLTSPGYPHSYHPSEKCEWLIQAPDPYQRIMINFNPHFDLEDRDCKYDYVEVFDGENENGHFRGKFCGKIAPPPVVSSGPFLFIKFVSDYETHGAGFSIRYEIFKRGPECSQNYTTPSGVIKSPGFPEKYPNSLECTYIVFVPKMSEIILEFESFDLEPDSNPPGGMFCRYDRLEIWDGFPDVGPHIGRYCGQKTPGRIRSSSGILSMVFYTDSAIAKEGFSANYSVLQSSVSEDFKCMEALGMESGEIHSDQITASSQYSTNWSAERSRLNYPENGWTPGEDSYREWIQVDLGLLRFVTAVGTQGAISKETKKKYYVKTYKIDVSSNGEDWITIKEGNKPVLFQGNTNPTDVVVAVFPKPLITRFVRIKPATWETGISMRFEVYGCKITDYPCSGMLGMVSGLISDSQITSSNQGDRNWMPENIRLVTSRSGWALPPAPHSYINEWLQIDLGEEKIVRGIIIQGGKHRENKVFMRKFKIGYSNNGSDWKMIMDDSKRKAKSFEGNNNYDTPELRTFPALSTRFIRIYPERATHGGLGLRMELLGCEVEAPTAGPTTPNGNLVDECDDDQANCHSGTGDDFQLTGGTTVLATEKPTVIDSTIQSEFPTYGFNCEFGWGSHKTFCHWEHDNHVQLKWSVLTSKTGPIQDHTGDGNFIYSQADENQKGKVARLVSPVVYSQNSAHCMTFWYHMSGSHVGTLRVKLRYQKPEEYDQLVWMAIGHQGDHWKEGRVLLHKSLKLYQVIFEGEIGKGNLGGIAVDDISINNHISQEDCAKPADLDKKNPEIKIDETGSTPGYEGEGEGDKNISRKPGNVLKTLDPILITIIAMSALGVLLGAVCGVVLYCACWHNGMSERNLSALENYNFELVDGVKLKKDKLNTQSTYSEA
# ATG4B conf = ATG4B (human) inhibition, single-dose confirmed | shares compounds with ATG4B inhibitor | ATG4B protease fluorescent substrate cleavage assay | inhibition, % at 8.33 µM | 92% of 320 active; in the data active means inhibition above about 39%
# PLA2 ctr = counter-screen for ATG4B inhibitors: human phospholipase A2 | shares compounds with ATG4B inhibitor | inhibition, % at 8.33 µM | purified PLA2, NBD-C6-HPC fluorescence, 45 min | 66% of 1,600 active
# Numbers without * were called inactive; . = no result shown. Unless noted, no stated cut-off is given here; in the data, active means inhibition above about 50%; inactive means the rest.
SMILES,ATG4B inhibitor,PKA-R1A act,PKA-R2B act,VLA-4 inh,NRP1-CendR mod,PLA2 ctr,others
Cc1ccc(NC(=O)C2CCCN(S(=O)(=O)c3ccc(-n4cnnn4)cc3)C2)cc1 (stereo not drawn),-3.2,8.2,8.1,-2.0,-5.2,.,
O=C(Cc1ccc(Br)cc1)N/N=C/c1cccnc1,-14.4,-8.9,-5.8,0.6,5.5,.,
C#CCOCCOCCOCCNc1nc(N2CCN(C(=O)CCCCCCCCCCNC(=O)[C@H](CCCCN)n3cc(C)nn3)CC2)nc(N2CCN(C(=O)CCCCCCCCCCNC(=O)[C@H](CCCN=C(N)N)n3cc(C[C@@H](C)CC)nn3)CC2)n1,68.6*,.,.,-15.5,.,70.0*,
CCCc1cc(C(=O)N(C2CCCCC2)C2CCCCC2)no1,59.6*,10.5,1.3,28.0,-9.6,71.6*,
CCOC(=O)c1sc(-c2ccccc2)cc1NC(=O)Nc1ccccc1,41.4*,6.0,-2.1,18.6,7.6,37.2,ATG4B conf=83.2*
CC(C)OC(=O)NCCOC(=O)Nc1ccc(Cl)c(Cl)c1,-12.3,3.8,-4.4,-0.6,-9.5,.,
Cc1cccc(N2CC(C(=O)Nc3ccccc3N3CCOCC3)CC2=O)c1C (stereo not drawn),-14.8,3.6,-4.2,0.0,-4.7,.,
O=C1NC(=S)S/C1=C\c1cc(Cl)cc(Cl)c1O,62.1*,3.4,-2.2,.,-276.9,35.6,ATG4B conf=39.8*
CCCCNC(=O)C1(C)CCN1Cc1ccc(C#N)cc1 (stereo not drawn),.,.,.,.,7.1,.,
CC(=O)Nc1ccc(S(=O)(=O)NN=CCCc2ccccc2)cc1,-4.7,5.6,3.1,.,21.5,.,
Cc1cccc(CN2CCN([C@@H]3CS(=O)(=O)N[C@H]3COCc3ccccc3)CC2)c1,.,.,.,.,7.1,.,
COCCN(C(=O)c1cc(Cl)nc2ccccc12)c1c(N)n(Cc2ccccc2)c(=O)[nH]c1=O,-12.8,-3.2,3.7,4.9,-9.4,.,
Cc1ccc(-n2c(SCc3ccc([N+](=O)[O-])cc3)nc3ccccc3c2=O)cc1,40.8*,1.9,-11.7,-3.2,-11.6,19.7,
Cc1nn(-c2ccccc2)c(N)c1N=Nc1ccc(Cl)cc1,80.7*,-21.7,-12.4,11.0,1.1,88.8*,
Cc1ccc(SCCNC(=O)/C=C/c2ccccc2Cl)cc1,56.2*,-5.3,-4.7,5.0,0.0,65.9*,
O=C(/C=C/N1CCOCC1)c1cc2ccccc2o1,64.8*,-7.8,12.2,33.2,-24.6,28.8,
COc1cc2c(cc1OC)CN(C(=O)c1oc3ccccc3c1C)CC2,-3.2,2.1,-8.1,10.5,0.4,.,
COc1ccc(S(=O)(=O)N(Cc2cccs2)C2CCCC2)cc1,50.3*,-12.5,-4.9,-17.1,1.5,53.5*,
COc1ccccc1OCC(=O)Nc1cc(S(=O)(=O)N2CCCCC2)ccc1N1CCCCC1,41.8*,-3.6,3.2,-4.5,-8.9,0.6,
O=C(O)c1cc([N+](=O)[O-])ccc1NCc1ccccc1Cl,48.3*,1.8,-1.9,-5.7,-2.9,45.3,ATG4B conf=63.8*
Fc1ccc(Nc2nc(N/N=C/c3ccco3)nc(N3CCCCC3)n2)cc1,63.9*,-2.5,-4.9,-18.9,-7.3,77.6*,
Cc1cccc(OCC(=O)Nc2ccccc2-c2ccccc2)c1,45.1*,-8.8,-4.9,-11.1,-1.0,43.6,ATG4B conf=63.9*
CC(C)NS(=O)(=O)c1ccc(NC(=O)C(C)OC(=O)CCC(=O)c2cccs2)cc1 (stereo not drawn),-8.5,-4.5,-4.2,7.2,2.8,.,
COc1ccc(N(CC(=O)NC2CC3CCC2C3)S(=O)(=O)c2ccccc2)cc1Cl (stereo not drawn),-5.5,-11.8,-4.4,-21.5,7.4,.,
N#Cc1ccc(S(=O)(=O)N2CCCCC2c2cc(C(=O)Nc3cccc4c3CCCC4)no2)cc1 (stereo not drawn),.,.,.,.,10.8,.,
SMILES,ATG4B inhibitor,PKA-R1A act,PKA-R2B act,VLA-4 inh,NRP1-CendR mod,PLA2 ctr,others
O=C1[C@H](Cc2ccccc2)NCC=CC[C@@H](c2ccc(Cl)cc2)N1Cc1ccc(Cl)cc1,-17.8,-1.9,-3.7,.,5.6,.,
CCN(CC)c1ccc(C(=C2C=CC(=[N+](CC)CC)C=C2)c2ccc(N(CC)CC)cc2)cc1,57.7*,-58.4,-54.5,.,30.2*,51.8*,
Cc1nn(Cc2c(F)c(F)c(F)c(F)c2F)c(C)c1NC(=O)c1ccc(COc2ccc(F)cc2)o1,66.8*,-21.4,-7.8,.,1.7,67.9*,
COc1ccc(C(=O)NCc2ccc3c(c2)cc(C)n3C)cc1OC,0.6,2.6,-1.8,5.5,3.8,.,
Cc1cccc(N2CCN(C3C(=O)Nc4ccccc4-n4nnnc43)CC2)c1C (stereo not drawn),.,.,.,.,6.3,.,
O=C(O)CCn1cc(/C=C\C(=O)c2ccc(Cl)cc2)c(-c2cccc(Br)c2)n1,45.8*,-2.4,-3.6,11.6,-38.9,45.2,ATG4B conf=69.3*
C[C@H]1c2cccc(O)c2C(O)=C2C(=O)[C@]3(O)C(O)=C(C(N)=O)C(=O)[C@@H](N(C)C)[C@@H]3[C@@H](O)[C@@H]21,40.1*,-7.1,-10.7,-5.5,11.0,1.2,ATG4B conf=65.7*
COc1ccc(C)cc1NC(=O)CSc1nc(=O)n(CCCN2CCOCC2)c2c1CCCC2,-0.9,-7.1,5.3,12.1,-6.6,.,
CCN(CC)c1ccc(S(=O)(=O)N2CCOCC2)cc1NC(=O)COC(=O)/C=C/c1ccc(C)o1,-8.7,-11.6,-14.9,-7.7,-17.6,.,
CCN(CC)c1ccc(/C=N/NC(=S)NCc2ccccc2)c(O)c1,49.2*,-14.6,0.8,-7.9,-15.4,37.0,
CC1CN(C(=O)CSc2nnc(NC(=O)NC(C)(C)C)s2)CC(C)O1 (stereo not drawn),2.0,-15.6,11.7,3.2,2.1,.,
O=C(c1ccc([N+](=O)[O-])cc1)N1CCN(C(=O)c2ccco2)CC1,-12.6,-10.4,-0.6,10.9,-2.3,.,
Cc1cc(F)ccc1NS(=O)(=O)c1c(C)nc2scc(C)n2c1=O,4.3,-3.9,5.6,11.5,10.1,.,
CC(NC(=O)c1cc(S(=O)(=O)N2CCOCC2)ccc1N1CCCC1)c1ccc(Cl)c(Cl)c1 (stereo not drawn),-2.3,-3.0,-15.6,-3.9,6.2,.,
Cc1cc([N+](=O)[O-])nn1CCCC(=O)Nc1cc(Oc2ccc(F)cc2)cc([N+](=O)[O-])c1,61.1*,-13.4,8.7,13.8,5.2,62.1*,
COc1ccc(CC(NC(C)=O)C(=O)NC2CCN(C(=O)c3ccccc3F)CC2)cc1 (stereo not drawn),-11.3,-0.3,2.6,3.5,-3.9,.,
C=C(C)C(=O)Oc1ccc(N=Nc2ccc(C)cc2)ccc1=O,-9.8,.,.,.,16.2,.,
FC(F)(F)c1cccc(NC(=S)NNC(=S)NCc2ccccc2)c1,41.8*,-11.3,-9.4,3.8,4.2,49.7,
CCCC(=O)NC(=S)Nc1cccc(Cl)c1N1CCCCC1,41.1*,-11.7,-5.5,-8.5,-7.0,36.9,ATG4B conf=56.0*
